Bioassay records as filed in PubChem.
Hits are enriched below; roughly 3% of the tested compounds scored in any of these assays.
MITF act: activators of MITF-driven TRPM1 promoter activity in SK-MEL-5 cells. SK-MEL-5 TRPM1-promoter luciferase, 24 h; % of positive control, neutral wells = 0. activation, % at 12.5 µM. hit rate 0.75% among 300,000;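 active means mean activation of at least 80% with every replicate also reaching 80%; inconclusive means mean reaches 80% but some replicate falls short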;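 further: 0% = neutral control wells and 100% = parthenolide positive control wells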
C2C12 statin: protects C2C12 myotubes from simvastatin toxicity; hit rate 0.78% among 330,000; AID 602340; rescue of ATP level, % at 7.49 µM; ATP luminescence, 48 h; scaled: DMSO 0, geranylgeraniol control 100;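 active means mean ATP rescue above about 67%, or every replicate alone reaching that limit, limit read from the data, passing the limit was not always enough; inconclusive means no clear call, values can overlap the other calls; inactive means mean under the limit and some replicate under it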;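 further: myotubes were challenged with 10 µM simvastatin during compound exposure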
Wnt bcat act: Wnt/beta-catenin pathway activation | hit rate 1.2% among 300,000 | Wnt/beta-catenin reporter cell assay, activator, plate reader | activation, % at 9.35 µM; in the data active means activation above about 30%, passing the limit was not always enough; inconclusive means no clear call, values can overlap the other calls;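 further: 0% = neutral control wells and 100% = positive control wells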
esBAF inh: SWI/SNF esBAF complex inhibition; mouse ES cells, Bmi1-luciferase knock-in reporter, 24 h; 100% = twice the neutral-well signal; reporter increase, % at 12.5 µM; hit rate 2% among 350,000; in the data active means activation above about 40%; inconclusive means no clear call, values can overlap the other calls;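 further: 0% = median of the plate's neutral control wells and 100% = double that signal; a rise in the Bmi1 reporter signal indicates esBAF inhibition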
* hit, by the source's call.

`C[C@@H]1CCCCO[C@H](CN(C)C(=O)NC2CCCCC2)[C@H](C)CN([C@@H](C)CO)C(=O)c2cc(NS(=O)(=O)c3cccs3)ccc2O1` gave C2C12 statin 92* and esBAF inh 3.
O=C(O)c1cccc(Nc2c([N+](=O)[O-])c(=O)oc3ccccc23)c1 was read as MITF act -9, C2C12 statin 6, Wnt bcat act 1 and esBAF inh 6.
Screening O=C(/C=C/c1ccc2c(c1)OCCCO2)c1ccc2ccccc2c1O returned MITF act 51, C2C12 statin 8, Wnt bcat act 6 and esBAF inh 45*.
`C[C@H](CO)N1C[C@H](C)[C@@H](CN(C)C(=O)Nc2cccc3ccccc23)OCCCC[C@H](C)Oc2ccc(NC(=O)c3ccncc3)cc2C1=O` gave C2C12 statin 35 and esBAF inh -5.
Cc1ccc(S(=O)(=O)N[C@@H]2C=C[C@@H](CC(=O)O)O[C@@H]2CO)cc1 was read as C2C12 statin 8 and esBAF inh -3.
For CC(C(=O)NCc1ccccc1)N1C(=O)CN(C)C(=O)c2ccccc21 (stereo unspecified) the results were MITF act -10, C2C12 statin 89* and esBAF inh 1.
`C(=N\Nc1nc2ccccc2[nH]1)/c1cccc2cccnc12` gave Wnt bcat act 37*.
For Cc1cc(/C=N/NC(=O)c2ccoc2C)cc(C)c1O the results were C2C12 statin -9, Wnt bcat act 0 and esBAF inh 69*.
`CCOc1cc2c(C#N)c(N3CCCCC3)nc(N)c2c(N)n1` gave MITF act 31, C2C12 statin -37 and esBAF inh 54*.
Screening C[C@@H]1CN([C@@H](C)CO)S(=O)(=O)c2ccc(-c3ccc(C(=O)N(C)C)cc3)cc2O[C@H]1CN(C)C(=O)C1CCCCC1 returned C2C12 statin -1 and esBAF inh -9.
`CN(C(=O)c1cc(COc2c(F)cccc2F)on1)C1CCOC1` (stereo unspecified) gave MITF act 55, C2C12 statin -1, Wnt bcat act 9 and esBAF inh 28.
For COc1ccccc1C1C(C#N)=C(N)N(N(C)C)C2=C1C(=O)CC(C)(C)C2 (stereo unspecified) the results were MITF act -4, C2C12 statin 21, Wnt bcat act 40* and esBAF inh -1.
CSc1cccc(-n2cc(-c3ccc4c(c3)OCO4)[nH]c2=O)c1 was read as MITF act 10, C2C12 statin -14 and esBAF inh 45*.
Screening C[C@@H]1CN([C@H](C)CO)C(=O)Cc2cc(NC(=O)Nc3cccc4ccccc34)ccc2O[C@@H]1CN(C)CC1CCCCC1 returned C2C12 statin -5 and esBAF inh 6.
Cn1nnc2c(sc3nc(N4CCOCC4)c4c(c32)CCCC4)c1=O was read as C2C12 statin 118* and esBAF inh -8.
Cc1ccc(S(=O)(=O)NCC[C@H]2CC[C@H](NS(=O)(=O)c3ccccc3Cl)[C@H](CO)O2)cc1 was read as C2C12 statin 3 and esBAF inh 7.
CC1Cc2ccccc2N1C(=O)COC(=O)/C=C/c1ccc(F)cc1 (stereo unspecified) was read as MITF act -7, C2C12 statin -13, Wnt bcat act -1 and esBAF inh -7.
`C[C@@H]1CCCCO[C@H](CN(C)S(=O)(=O)c2cn(C)cn2)[C@H](C)CN([C@@H](C)CO)C(=O)c2cc(NC(=O)Nc3ccc4c(c3)OCO4)ccc2O1` gave esBAF inh 5.
Screening N#C/C(=C/c1ccc(O)c(O)c1)c1nc2ccccc2[nH]1 returned MITF act 37, C2C12 statin -8, Wnt bcat act 4 and esBAF inh 57*.
Nc1sc(-c2ccccc2)cc1-c1n[nH]c(=S)n1C1CCCCC1 was read as Wnt bcat act -13.
Screening COc1ccc(S(=O)(=O)Nc2cccc3c2O[C@H](CN(C)CC2CC2)[C@H](C)CN([C@@H](C)CO)C3=O)cc1 returned C2C12 statin 14 and esBAF inh -6.
Cc1ccc(-c2cnn(-c3cccc([N+](=O)[O-])c3)c2N)cc1 was read as MITF act 64, C2C12 statin 13 and esBAF inh 83*.
Screening Cc1ccc(SCC(=O)c2ccc[nH]2)cc1 returned MITF act 70, C2C12 statin 4, Wnt bcat act 8 and esBAF inh 61*.
Cc1ccnc(NC(=O)Nc2ccc(Br)cc2Cl)c1 was read as MITF act 17 and Wnt bcat act 39*.
CC(=O)c1cccc(Nc2nc(-c3cccnc3)cs2)c1 was read as C2C12 statin -6, Wnt bcat act 17 and esBAF inh 54*.
O=C(NCCCn1ccnc1)c1sc2cc([N+](=O)[O-])ccc2c1Cl was read as C2C12 statin -20, Wnt bcat act 6 and esBAF inh 63*.
